Experimental data from article PMC5540273 (PLoS ONE, 2017).

What was measured:
Settings in all cases: concentration: 1 μM, replicates: in singlicate; n = 1
[1] = tested on: MYO3A
[2] = tested on: MYO3B
[3] = tested on: T1, NDR1
T1 construct: gene STK38

[4] = tested on: NDR2
[5] = tested on: NEK10
[6] = tested on: NEK11
[7] = tested on: NEK1
[8] = tested on: NEK2
[9] = tested on: NEK3
[10] = tested on: NEK4
[11] = tested on: NEK5
[12] = tested on: NEK6
[13] = tested on: NEK7
[14] = tested on: NEK9
[15] = tested on: T2, NIK
T2 construct: gene MAP3K14

[16] = tested on: T3, NIM1
T3 construct: gene MGC42105

[17] = tested on: NLK
[18] = tested on: T4, OSR1
T4 construct: gene OXSR1

[19] = tested on: PAK1
[20] = tested on: PAK2
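Note: KINOMEscan kinase panel screen.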

| Structure (SMILES) | %Inh [1] [%] | %Inh [2] [%] | %Inh [3] [%] | %Inh [4] [%] | %Inh [5] [%] | %Inh [6] [%] | %Inh [7] [%] | %Inh [8] [%] | %Inh [9] [%] | %Inh [10] [%] | %Inh [11] [%] | %Inh [12] [%] | %Inh [13] [%] | %Inh [14] [%] | %Inh [15] [%] | %Inh [16] [%] | %Inh [17] [%] | %Inh [18] [%] | %Inh [19] [%] | %Inh [20] [%] |
| --- | --- | --- | --- | --- | --- | --- | --- | --- | --- | --- | --- | --- | --- | --- | --- | --- | --- | --- | --- | --- |
| COc1ccc(Nc2nccc(N3CCC(NC(=O)C(C)c4ccc(Cl)cc4)CC3)n2)cc1 (stereo not drawn) [GSK1379812] | 24 | 0 | 39 | 0 | 43 | 0 | 0 | 4 | 53 | 0 | 54 | 55 | 0 | 10 | 0 | 11 | 35 | 0 | 21 | 15 |
| Fc1ccc(-c2nc[nH]c2-c2ccncc2)cc1 [SB-217360] | 0 | 6 | 30 | 9 | 24 | 0 | 0 | 0 | 11 | 0 | 0 | 0 | 0 | 0 | 20 | 4 | 49 | 0 | 23 | 25 |
| COc1ccc2cc(-c3nc(-c4ccccc4C(C)C)[nH]c3-c3ccncc3)ccc2c1 [SB-660566] | 0 | 0 | 18 | 0 | 45 | 4 | 41 | 0 | 0 | 15 | 0 | 2 | 0 | 4 | 0 | 13 | 29 | 3 | 25 | 28 |
| CS(=O)(=O)CCNCc1nc(-c2ccc3ncnc(Nc4ccc5c(cnn5Cc5ccccc5)c4)c3c2)cs1.Cl.Cl [GW569716] | 34 | 0 | 8 | 0 | 16 | 29 | 0 | 0 | 2 | 3 | 0 | 0 | 0 | 0 | 26 | 41 | 16 | 0 | 0 | 1 |
| Cl.Cl.Cl.N#Cc1ccc(CCNc2nccc(-c3cccc(CN4CCNCC4)c3)n2)cc1 [GSK2137462] | 2 | 0 | 4 | 0 | 1 | 0 | 0 | 15 | 0 | 0 | 33 | 0 | 0 | 27 | 0 | 3 | 24 | 9 | 24 | 21 |
| CCn1c(-c2ccccc2)nc2cnccc21 [SB-733416] | 28 | 0 | 0 | 0 | 17 | 5 | 0 | 0 | 9 | 35 | 0 | 13 | 0 | 0 | 0 | 16 | 11 | 1 | 23 | 11 |
| O=C(Nc1n[nH]c2nc(-c3cccs3)c(Br)cc12)C1CC1 [SB-735297] | 8 | 0 | 11 | 16 | 0 | 0 | 0 | 0 | 0 | 0 | 0 | 0 | 13 | 0 | 0 | 0 | 0 | 0 | 0 | 39 |
| CNc1nc(-c2ccc3c(N)n[nH]c3c2)cc(N2C[C@@H](C(=O)NC3CCCCC3)OC[C@H]2C)n1 [GSK2375584] | 35 | 0 | 29 | 28 | 9 | 0 | 2 | 0 | 11 | 0 | 11 | 0 | 0 | 4 | 5 | 0 | 9 | 6 | 14 | 16 |
| CC(=O)c1c(C)c2cnc(Nc3ccn(C)n3)nc2n(C2CCCC2)c1=O | 0 | 0 | 0 | 4 | 15 | 0 | 0 | 0 | 22 | 0 | 18 | 0 | 0 | 0 | 0 | 2 | 25 | 0 | 0 | 0 |
| Fc1ccc(-c2nc3n(c2-c2ccncc2)CCS3)cc1 [GI98581] | 12 | 0 | 0 | 0 | 14 | 9 | 0 | 0 | 6 | 38 | 8 | 6 | 0 | 8 | 2 | 10 | 64 | 5 | 0 | 6 |
| CCn1c(-c2c(N)noc2C)nc2cnccc21 [SB-737856] | 16 | 0 | 0 | 0 | 8 | 0 | 73 | 1 | 14 | 21 | 0 | 0 | 2 | 0 | 3 | 36 | 0 | 4 | 27 | 32 |
| CNc1nc(-c2ccc3c(N)n[nH]c3c2)cc(N2C[C@@H](C(=O)Nc3ccccc3)CC[C@H]2C)n1 [GSK2298859] | 27 | 0 | 22 | 0 | 13 | 0 | 0 | 0 | 0 | 0 | 7 | 0 | 0 | 4 | 0 | 0 | 0 | 10 | 0 | 0 |
| COc1ccc(CSc2nnc(-c3ccc4nccn4c3)o2)cc1C(F)(F)F | 2 | 0 | 14 | 12 | 13 | 0 | 3 | 0 | 0 | 4 | 4 | 10 | 7 | 0 | 0 | 0 | 18 | 8 | 15 | 61 |
| CS(=O)(=O)CCNCc1nc(-c2ccc3ncnc(Nc4ccc(OCc5ccccc5)c(Cl)c4)c3c2)cs1.Cl [GW582764] | 30 | 0 | 0 | 0 | 11 | 12 | 0 | 3 | 0 | 9 | 0 | 0 | 0 | 0 | 4 | 38 | 0 | 2 | 15 | 19 |
| COc1ccc(-c2coc3ccc(-c4nnc(C)o4)cc23)cc1 | 0 | 12 | 8 | 9 | 47 | 0 | 0 | 0 | 21 | 17 | 0 | 0 | 0 | 0 | 0 | 0 | 0 | 1 | 23 | 0 |
